DT40 TDP1 no CPT: qHTS for Inhibitors of human tyrosyl-DNA phosphodiesterase 1 (TDP1): qHTS in cells in absence of CPT; AID 686978, 2013; Potency, µM (series often up to 46.2 µM), without a hit: at the top dose activity change, negative = growth inhibition, actives largely listed as inhibitors; 15% of 420,000 active; DT40 Tdp1-/- hTDP1 cells, no CPT, ATP luminescence, 48 h; note: nearly all actives have a fitted effect of over 55% in size
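Growth of hTDP1-complemented DT40 Tdp1-knockout cells is measured by ATP luminescence after at least 48 hr compound exposure at 37 °C, with DMSO substituting for the 20 nM CPT used in the parallel screen.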
ELG1 repair inh: blocks ELG1-dependent DNA repair in HEK293T cells; Potency, µM (highest dose often 46.1 µM), for the others: at the highest dose activity change, negative = inhibition, actives largely listed as inhibitors; HEK293T ELG1-luciferase reporter, luminescence, 16 h; DNA damage induced by 5-fluorouridine; 2.3% of 330,000 active; AID 504467; note: nearly all actives have a fitted effect of over 55% in size
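Luminescence from the luciferase reporter, measured 30 min after ONE-Glo reagent at room temperature, was the read-out. Beforehand, 2,000 cells per well were exposed for 16 hr at 37 °C to 5-fluorouridine together with compound or vehicle.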
12-LOX inh: inhibitors of human 12S-lipoxygenase ALOX12; purified 12hLO, xylenol orange hydroperoxide absorbance; 1.1% of 580,000 active; AID 1671190; Potency, µM (doses to about 108 µM), inactives show at the highest dose activity change, negative = inhibition, actives largely listed as inhibitors
Target sequence (P18054 whole entry, looked up): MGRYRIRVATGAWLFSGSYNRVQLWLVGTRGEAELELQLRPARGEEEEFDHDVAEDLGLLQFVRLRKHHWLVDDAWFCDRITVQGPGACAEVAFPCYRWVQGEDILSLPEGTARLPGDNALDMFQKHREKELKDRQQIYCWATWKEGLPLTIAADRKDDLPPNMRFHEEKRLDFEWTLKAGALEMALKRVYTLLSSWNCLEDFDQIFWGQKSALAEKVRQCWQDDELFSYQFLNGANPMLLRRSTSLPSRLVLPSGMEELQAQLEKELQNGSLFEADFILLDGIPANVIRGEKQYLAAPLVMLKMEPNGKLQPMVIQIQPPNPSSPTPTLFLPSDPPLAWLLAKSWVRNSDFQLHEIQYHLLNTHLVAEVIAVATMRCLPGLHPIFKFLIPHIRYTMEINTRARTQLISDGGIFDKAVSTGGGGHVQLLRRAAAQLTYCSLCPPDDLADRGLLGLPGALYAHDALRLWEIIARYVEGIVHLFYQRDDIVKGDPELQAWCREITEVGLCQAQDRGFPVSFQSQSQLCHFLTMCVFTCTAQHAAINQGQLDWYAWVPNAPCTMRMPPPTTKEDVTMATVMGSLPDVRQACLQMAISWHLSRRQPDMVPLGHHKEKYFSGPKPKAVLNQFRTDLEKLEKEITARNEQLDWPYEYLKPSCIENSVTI
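Purified human 12hLO at 150 nM in 25 mM Hepes, 0.01% Triton X-100, pH 7.0, preincubated 15 min at room temperature with compound. Reaction started with 40 uM arachidonic acid, 30 min at room temperature. Hydroperoxide measured by Fe-xylenol orange, 573/405 nm absorbance ratio.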
VP16 counter: Gal4-VP16 reporter inhibition counter-screen; Drosophila S2 Gal4-VP16 UAS-luciferase, luminescence, 20 h; Potency, µM (titrated, usually from 53.6 µM), without a hit: at the top dose activity, negative = inhibition, usual class: inhibitors; 3.5% of 310,000 active;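 note: Gal4-VP16 expression switched on by copper sulfate through the metallothionein promoter; nearly all actives have a fitted effect of over 50% in size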
RORgamma inh: ROR gamma (mouse) transcription inhibition | P51450 | Drosophila S2 Gal4-RORgamma UAS-luciferase reporter, 20 h | Potency, µM (series often up to 53.6 µM), without a hit: top-dose activity change, negative = inhibition, hits mostly inhibitors | 5.4% of 310,000 active | AID 2551; note: nearly all actives have a fitted effect of over 60% in size
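Schneider cells (Drosophila), stable Gal4 DBD–ROR gamma + UAS-luc; 1 hr cmpd preincubation; Cu2+ induction 700 uM final; 20 hr ambient; luminescence.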
TDP1 cell CPT: growth inhibition of DT40 Tdp1-/-;hTDP1 cells with camptothecin (screen for TDP1 inhibitors); chicken DT40 Tdp1-/-;hTDP1 cells + 20 nM CPT, ATP luminescence, 48 h; Potency, µM (top dose mostly 46.2 µM), inactives show at the highest dose activity change, negative = growth inhibition, usual class: inhibitors; 12% of 420,000 active; note: nearly all actives have a fitted effect of over 55% in size
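Chicken DT40 Tdp1-/- cells stably complemented with human TDP1 were seeded at 400 cells/well in medium containing 20 nM camptothecin, exposed to pin-transferred compounds, and grown at 37 °C for at least 48 hr. Viability was read as ATP luminescence.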
Numbers without * were called inactive; ? = inconclusive; · = no result shown; [ ] = remark or other dose. A selection: hits, their analogues and other compounds. The true share with any hit is near 15%. Calls come from the whole dose curve; as a rule, active = well fitted curve in the direction sought with a large enough effect; inconclusive = small, poorly fitted or top-dose-only effect, or another doubt; inactive = no such curve, though single readings can be large; an effect the other way counts as inactive or inconclusive. % is set by controls: 0 for no effect and ±100 for the full control effect; potency is the fitted concentration of half-maximal effect.

SMILES | DT40 TDP1 no CPT | ELG1 repair inh | 12-LOX inh | VP16 counter | RORgamma inh | TDP1 cell CPT
CCOC(=O)c1ccc(N2C(=O)c3n[nH]c(-c4cccs4)c3C2c2ccc(OC)cc2OC)cc1 (stereo unspecified) | 21µM* | · | -19% | · | · | 23µM*
CCOc1ccc(C(=O)N2CCC(c3noc(-c4ccc(S(=O)(=O)N5CCCC5)cc4)n3)CC2)cc1 | 16µM* | · | -25% | · | · | ?
CCC(C)NC(=O)c1c(N)n(Cc2ccc3c(c2)OCO3)c2nc3ccccc3nc12 (stereo unspecified) | 26µM* | ? | 12% | -23% | ? | ?
Cn1cccc1/C=C1/C(=O)NC(=O)N(Cc2ccc(F)cc2)C1=O | 9.2µM* | -13% | ? | -3% | -34% | 12µM*
Cc1ccc2nc(-c3ccc(CN4CCC(n5c(=O)[nH]c6cc(Cl)ccc65)CC4)cc3)c(-c3ccccc3)nc2c1 | · | · | -24% | · | · | ·
CCOc1ccc(NC(=O)c2ccc(NC(=O)COC(=O)Cc3ccccc3)cc2)cc1 | -2% | ? | 0% | ? | 11% | -6%
Cc1cccc(-n2c(/C=C/c3ccc([N+](=O)[O-])o3)nc3ccccc3c2=O)c1 | 4.6µM* | ? | -34% | ? | 19% | 3.3µM*
COc1cc(C2c3cc4c(cc3CC3COC(=O)C32)OCO4)cc(OC)c1O (stereo unspecified) | 0.29µM* | · | ? | · | · | 0.052µM*
Cn1c(=O)oc2cc(S(=O)(=O)NC3CCCCCCC3)ccc21 | ? | -3% | -9% | 0% | 20% | -21%
CC[C@H]1CN2CCc3cc(OC)c(OC)cc3[C@H]2C[C@@H]1C[C@@H]1NCCc2cc(OC)c(OC)cc21 | · | · | -27%[57.4 µM] | 2.5µM* | 0.79µM* | ·
CCCCC[C@@H]1CCCCC[C@H](O)C[C@H](O)[C@@H](O)/C=C/C(=O)O1 | ? | · | -49% | · | · | ?
O=C(NCC1=C(c2ccc3ccccc3c2)C[C@@H]2CC[C@H]1N2Cc1ccco1)c1ccncc1 | ? | · | -19% | · | · | ?
O=[N+]([O-])NC1=NCCN1Cc1ccc(Cl)nc1 | 2.6µM* | -5% | 4% | 1% | -9% | ·
O=C(NC1CCCCC1)[C@H]1CN2CC[C@H]1C[C@@H]2Cn1cc(C2(O)CCCC2)nn1 | · | · | 3%[176 µM] | · | · | ·
CCn1c(O)c(/C=N/NC(=O)c2ccncc2)c(=O)[nH]c1=S | -13% | 27% | -12% | -15% | 18% | -7%
C#C[C@@H]1CC2C3CCC4=CC(=O)CCC4C3CCC2(CC)C1O (stereo partly specified) | · | · | 1% | · | · | ·
CN(C)c1ccc(C=C2C(=O)NC(=S)NC2=O)cc1[N+](=O)[O-] | ? | 16% | ? | -5% | 2% | -30%
C=C[C@H]1CN2CC[C@H]1C[C@@H]2CNS(=O)(=O)Cc1ccccc1 | · | · | 56%[176 µM] | · | · | ·
O=C1NCN(c2ccccc2)C12CCN(C[C@H]1COc3ccccc3O1)CC2 | -25% | · | 0% | -1% | 16% | 9%
CC(=O)Nc1ccc(S(=O)(=O)NC[C@H]2C[C@@H]3CCN2C[C@@H]3c2cc(-c3ccccc3)nn2C)cc1 | · | · | 7% | · | · | ·
C#C[C@]1(O)C=C[C@H]2[C@@H]3CCC4=CC(=O)CC[C@@H]4[C@H]3CC[C@@]21CC | 15µM* | · | · | · | · | 15µM*
CCC(CC)c1cc([C@H]2CN3CC[C@H]2C[C@@H]3CNC(=O)COc2ccccc2)nc(-c2ccncc2)n1 | · | · | 0% | · | · | ·
O=C1CO[C@H]2CN(Cc3ncc[nH]3)C[C@H]2N1Cc1ccccn1 | · | · | 114%[176 µM] | · | · | ·
O=P(Oc1ccccc1)(Oc1ccccc1)C(O)c1ccccc1 (stereo unspecified) | 0% | 2% | 9% | · | · | -20%
CCN(CC)C(=O)c1ccc(NC(=O)c2cc3ccc(OC)cc3nc2C)cc1 | · | · | -10% | · | · | ·
SMILES | DT40 TDP1 no CPT | ELG1 repair inh | 12-LOX inh | VP16 counter | RORgamma inh | TDP1 cell CPT
CC1CCC(NC(=O)c2cn(C)c3ccccc23)CC1 (stereo unspecified) | · | · | 18% | · | · | ·
Nc1c(C(=O)OCc2ccccc2)c2nc3ccccc3nc2n1Cc1cccs1 | ? | 21µM* | 0% | -9% | ? | ?
Cc1cc(N2CCCCC2)nc2ccc(NC(=O)CCC(=O)N3CCN(c4cccc(Cl)c4)CC3)cc12 | 3.7µM* | · | ? | · | · | 6.5µM*
ClC1=C(Cl)C(Cl)(C2(Cl)C(Cl)=C(Cl)C(Cl)=C2Cl)C(Cl)=C1Cl | · | · | · | 7.1µM* | 8.9µM* | ·
COC(=O)C1=C(c2cccc(OC)c2OC)C[C@@H]2CC[C@H]1N2C(=O)N1CCCC1 | · | · | 0% | · | · | 21µM*
COc1ccccc1C(=O)C1CCCN(Cc2cnc(C)s2)C1 (stereo unspecified) | 21µM* | ? | 2% | 0% | 39% | ?
O=C1NC(=O)N(Cc2ccccc2)C(=O)/C1=C\c1ccco1 | 13µM* | 12% | ? | 4% | -10% | 21µM*
COc1ccccc1C1=NCC(=O)N(CC(=O)Nc2ccccc2)c2sc3c(c21)CCCC3 | · | · | 14% | · | · | ·
CC(C)CCN(N=O)[C@@H](Cc1ccccc1)CN(N=O)[C@@H](Cc1ccccc1)CN(C)N=O | ? | 2% | 12% | 7% | 15% | ?
c1cc(OCCN2CC2)ccn1 | 7.3µM* | · | 4% | · | · | 3.3µM*
COc1ccc(CNC(=O)Cn2c(=O)oc3cc(S(=O)(=O)N4CCCC4)ccc32)cc1 | ? | -5% | -6% | 5% | 5% | 18µM*
Cc1cccc(Cn2c(=O)n(CC3CCC(C(=O)N4CCC(C)CC4)CC3)c(=O)c3sccc32)c1 (stereo unspecified) | 16µM* | · | -17% | · | · | 21µM*
CCCCn1c(=O)c(C(=O)Nc2ccsc2C(=O)OC)c(O)c2ccccc21 | 5.2µM* | 8% | 9% | 6% | -11% | 21µM*
COc1ccccc1NC(=O)N(Cc1ccc2c(c1)OCO2)C1CCN(Cc2ccccc2)CC1 | 5.2µM* | · | ? | · | · | 4.6µM*
CCCS(=O)(=O)NC[C@H]1C[C@@H]2CCN1C[C@@H]2CC | · | · | 56%[176 µM] | · | · | ·
Cc1cc(N2CCOCC2)nc2ccc(NC(=O)CCC(=O)N3CCC4(CC3)OCCO4)cc12 | -20% | ? | 0% | 1% | -1% | -3%
O=C1NCN(c2ccccc2)C12CCN(C(c1nnnn1-c1ccc3c(c1)OCCO3)C1CC1)CC2 (stereo unspecified) | 13µM* | · | -10% | · | · | 23µM*
COC(=O)C1=C(c2ccc(OCc3ccccc3)cc2)C[C@@H]2CC[C@H]1N2C(=O)NCc1cccc(C(F)(F)F)c1 | 21µM* | ? | 0% | · | · | 21µM*
